Data on 40 compounds can be found in PubChem BioAssay (EPA / NIEHS).

Activity calls are given as the source filed them. Rule for the calls: active = hit-call score of the fitted dose curve at least 0.9, where 1 is the maximum; inactive = score below 0.9.

Read-out in the assay: Monokine induced gamma interferon (MIG), CXCL9 (gene 4283)
Kind of assay: BSK_3C_MIG: BioMAP Diversity Plus: 3C Assay for Monokine induced gamma interferon (MIG) Biomarker Activity (AID 2283021).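 For AC50: MIG protein level measured by immunoassay in the treated endothelial cultures.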 The note with it: primary human endothelial cells (HUVEC); actives raise or lower the signal. Here is the method:
BSK_3C is a cell-based, multiplexed-readout assay that uses umbilical vein endothelium, a human vascular primary cell, with measurements taken at 24 hours after chemical dosing in a 96-well plate.BSK_3C_MIG is an assay component measured in the BSK_3C assay. It measures MIG antibody related to regulation of gene expression using ELISA technology.Data from the assay component BSK_3C_MIG was analyzed into 1 assay endpoint. This assay endpoint, BSK_3C_MIG, was analyzed with bidirectional fitting relative to DMSO as the negative control and baseline of activity. Using a type of binding reporter, gain or loss-of-signal activity can be used to understand changes in the signaling as they relate to the gene CXCL9. Furthermore, this assay endpoint can be referred to as a primary readout, because this assay has produced multiple assay endpoints where this one serves a signaling function. To generalize the intended target to other relatable targets, this assay endpoint is annotated to the cytokine intended target family, where the subfamily is chemotactic factor.
The levels of cell surface (or secreted, indicated by the prefix "s") biomarker endpoints were measured by ELISA. Overt cytotoxicity to cells in confluent adherent cultures (all systems other than the BT system) was assessed by measuring total protein levels using sulforhodamine B (SRB) staining in parallel cultures at the time of biomarker measurements, indicated as SRB endpoints. For proliferation assays for adherent cell types, individual cell types are cultured at sub-confluence and relative cell numbers quantified by SRB staining at time points optimized for each system (48 h: 3C and CASM3C systems; 72 h: BT and HDF3CGF systems; 96 h: SAg system). SRB was performed by staining cells with 0.1% SRB after fixation with 10% TCA and reading wells at 560 nm.Viability and proliferation of PBMC (T cells) was quantified by Alamar Blue reduction for the SAg and BT systems. For PBMC viability (referred to as PBMC Cytotoxicity within the assay endpoint names), cells were plated (75,000/well in a 96-well plate) and then chemical samples added for 1 h before addition of activators, SEB and TSST-1 (20 ng/mL final concentration each). Cells were incubated for 90 h. Then, Alamar Blue (20 uL/well) (Invitrogen, Cat DAL1100) was added for 6 h, and the plates were read with a fluorescence microplate reader at 546/580 nm (excitation/emission). For PBMC proliferation, cells were plated and activated as above but incubated for only 16 h prior to addition of Alamar Blue. Plates were read after 6 h.
Regarding `CC(=O)O`, the result was inactive.

In the case of `CCCCCCC(C=O)=Cc1ccccc1`, the AC50 is 36.3 µM (active).

As to `O=Cc1ccccc1C=O`, the result was inactive.

In the case of `O=C(N[C@@H](c1ccccc1)[C@@H]1CCCCN1)c1cccc(C(F)(F)F)c1Cl`, the outcome was inactive.

In the case of `NCCOCCOCCN`, the outcome was inactive.

As to `CC(C)c1cccc(C(C)C)c1`, the outcome was inactive.

Regarding `CCCCCCCC(=O)OC`, the result was inactive.

For `CC(C)COC(=O)CCCCC(=O)OCC(C)C`, the outcome was inactive.

Consider `Cc1cc(Cc2ccc(N)c(C)c2)ccc1N`, for which the outcome was inactive.

Regarding `CC(C)(O)c1ccc(CNC(=O)c2cccnc2Oc2ccc(F)cc2)cc1`, the result was inactive.

`CC(C)OC(=O)C(C)(C)Oc1ccc(C(=O)c2ccc(Cl)cc2)cc1`: the result was inactive.

On to `CC(=O)OCC(COC(C)=O)OC(C)=O`, for which the outcome was inactive.

As for `N[C@@H](Cc1c[nH]c2ccccc12)C(=O)O`, the outcome was inactive.

As to `NC(=Nc1ccccc1)Nc1ccccc1`, the result was inactive.

Turning to `Cc1occc(=O)c1O`, the result was inactive.

Turning to `CCCC[C@H]1CN(CC2CCOCC2)C(=O)OC12CCN(C1(C)CCN(C(=O)c3c(C)ncnc3C)CC1)CC2`, the result was inactive.

Turning to `OCC(CO)n1cnc(-c2ccc(F)cc2)c1-c1ccnc(Oc2ccccc2)n1`, the result was inactive.

For `Nc1nc(=S)c2[nH]cnc2[nH]1`, the result was inactive.

Take `CCCCCCCCCCCCCCOS(=O)(=O)O`: the outcome was inactive.

For the compound `CC(N)=O`, the result was inactive.

For `O=[Si]=O`, the outcome was inactive.

As for `CC1(C)C(=O)NC(=O)N1CO`, the result was inactive.

Regarding `CCCCCCC(CCCCCCCCCCC(=O)OCC(COC(C)=O)OC(C)=O)OC(C)=O` (stereo not given), the outcome was inactive.

For `C=CCCCCCCCCCCCC`, the outcome was inactive.

In the case of `CSc1ccc(Oc2ccc(S(N)(=O)=O)cc2CN(C)C)cc1C`, the result was inactive.

For `CN(C)CCCN(C)CCCN(C)C`, the result was inactive.

On to `O=C1OC(c2ccc(O)cc2)(c2ccc(O)cc2)c2ccccc21`, for which the result was inactive.

In the case of `CCCCC(CC)COC(=O)CCCCCCCC(=O)OCC(CC)CCCC` (stereo not given), the outcome was inactive.

As for `O=C(NS(=O)(=O)/C=C/c1cccs1)c1ccc(F)cc1Br`, the outcome was inactive.

As to `Cc1ccc(C(C)(C)C)c(O)c1`, the result was inactive.

As for `CC(=O)O[C@]1(C(C)=O)CC[C@H]2[C@@H]3C=C(Cl)C4=CC(=O)[C@@H]5C[C@@H]5[C@]4(C)[C@H]3CC[C@@]21C`, the result was inactive.

For `O=C1NC(=O)C(c2ccccc2)(c2ccccc2)N1`, the outcome was inactive.

Turning to `O=C(O)CN(CC(=O)O)CC(=O)O`, the result was inactive.

For `CN(C)C(=O)NC1(c2ccccc2)CCN(CC[C@@]2(c3ccc(F)c(F)c3)CN(C(=O)c3ccccc3)CCO2)CC1`, the result was inactive.

Consider `CC(=O)OC1CC(C)OC(C)O1` (stereo not given), for which the outcome was inactive.

Take `CN(C)CCCN1c2ccccc2Sc2ccc(Cl)cc21`: the half-maximal activity concentration (AC50) was 32.2 µM (active).

`C#CC(O)C(CC)CCCC` (stereo not given): the outcome was inactive.

As to `O=C1c2c(O)cccc2Cc2cccc(O)c21`, the outcome was inactive.

For the compound `CCCCCCCCCCCCCCCCO`, the result was inactive.

As for `CN(C)C(=O)NC1(c2ccccc2)CCN(CCC[C@]2(c3ccc(Cl)c(Cl)c3)CCCN(C(=O)c3ccccc3)C2)CC1`, the result was inactive.

The term AC50 denotes the midpoint of the concentration-response curve, whichever way the signal moves.
